# The sample as a whole holds a higher share of the strongest signals than the screen did.
# B1: PX14404-bvu-534-26-534 (Bacteroides vulgatus) (protein)
# chain: EDPRGKLTPENFFSTQDELNMSIYALYQKVNLSQVYTNMQLPQWQGDDITTNPGSNKQPAAEMDKFAAANNNKGVKDAWNMHYAIVKAANLIIQGASKTPTTQDEINIALGQAKFWRAYAYFTLVRLWGPLPMNLDNVNDDYTKPLSPVEEVYGHIVQDLTEAEAVLPTGYSGSPRFLNGVNVYVTRQAAKSTLAAVYMAMAGWPMNKTEYYAKAAEKAKEVIEGVNRGEYEYKLDKDYKDVYAMSNNYNNETVLGINYSPFVDWAQDSELTSCNQFESLGGWGDAWGEIRFWKEFPDGPRKDATYDPKIRLKDGTLVDWWELKEDGTPVVPEHHPMFSIFSVNWDPASKVNTSAPYDYTKPASQNMCNDHRHRIIRYSEVLLWYAEAKARTGQTDELAFKCLNDVRERAGLEPLTGLSADDLAEAAYKEHGWEVAGYWVALVTRRADQFRMNRLKDTFKERAENTAVEVADGILVKESVEYTNRTWSDNLMYLPYPDMDSQKNPNLVR
# What was measured:
# Assay in all cases: glycan array binding signal (z-score within array); higher = stronger binding
# Settings in all cases: glycan notation: IUPAC condensed, linker removed
# [1] = target: Fuc(a1-2)Gal(b1-3)GalNAc(a1-3)[Fuc(a1-2)]Gal(b1-4)GlcNAc
# Summary of the method: (§1)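 The binding signal is a Z-score computed within each array and averaged over linkers. Arrays of the same protein sequence at different concentrations or buffers were also averaged together. Data originate from 3228 arrays in the Consortium for Functional Glycomics database, kept only where the protein sequence was available.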
# [2] = target: Fuc(a1-2)Gal(b1-3)GalNAc(b1-3)Gal(a1-4)Gal(b1-4)Glc
# Summary of the method: as §1
# [3] = target: Fuc(a1-2)Gal(b1-3)GalNAc(b1-4)[Neu5Ac(a2-3)]Gal(b1-4)Glc
# Summary of the method: as §1
# [4] = target: Fuc(a1-2)Gal(b1-3)GlcNAc(b1-3)[Fuc(a1-2)Gal(b1-3)GlcNAc(b1-6)]GalNAc
# Summary of the method: as §1
# Fuc(a1-2)Gal(b1-4)Glc6S = target: Fuc(a1-2)Gal(b1-4)Glc6S
# Summary of the method: as §1
# Fuc(a1-2)Gal6S(b1-4)Glc = target: Fuc(a1-2)Gal6S(b1-4)Glc
# Summary of the method: as §1
# [5] = target: Fuc(a1-2)[Gal(a1-3)]Gal(b1-3)GalNAc
# Summary of the method: as §1
# [6] = target: Fuc(a1-2)[Gal(a1-3)]Gal(b1-4)GlcNAc(b1-3)[Fuc(a1-2)[Gal(a1-3)]Gal(b1-4)GlcNAc(b1-6)]GalNAc
# Summary of the method: as §1
# [7] = target: Fuc(a1-2)[Gal(a1-4)]Gal(b1-4)GlcNAc
# Summary of the method: as §1
# [8] = target: Fuc(a1-2)[GalNAc(a1-3)]Gal(b1-4)GlcNAc(b1-2)Man(a1-3)[Fuc(a1-2)[GalNAc(a1-3)]Gal(b1-4)GlcNAc(b1-2)Man(a1-6)]Man(b1-4)GlcNAc(b1-4)GlcNAc
# Summary of the method: as §1
# [9] = target: Fuc(a1-2)[GalNAc(a1-3)]Gal(b1-4)GlcNAc(b1-3)Gal(b1-4)GlcNAc(b1-3)Gal(b1-4)GlcNAc
# Summary of the method: as §1
# [10] = target: Gal(a1-3)[Gal(a1-4)]Gal(b1-4)GlcNAc
# Summary of the method: as §1
# [11] = target: Gal(b1-3)GlcNAc(a1-6)Gal(b1-4)GlcNAc
# Summary of the method: as §1
# Gal(b1-3)GlcNAc6S = target: Gal(b1-3)GlcNAc6S
# Summary of the method: as §1
# [12] = target: Gal(b1-3)[Neu5Ac(a2-6)]GlcNAc(b1-4)Gal(b1-4)Glc
# Summary of the method: as §1
# [13] = target: Gal(b1-3)[Neu5Ac(b2-6)]GalNAc
# Summary of the method: as §1
# Gal(b1-4)Glc6S = target: Gal(b1-4)Glc6S
# Summary of the method: as §1
# [14] = target: Gal(b1-4)GlcNAc(b1-2)Man(a1-3)Man(b1-4)GlcNAc(b1-4)GlcNAc
# Summary of the method: as §1
# [15] = target: Gal(b1-4)GlcNAc(b1-2)[Gal(b1-4)GlcNAc(b1-6)]Man(a1-6)[Gal(b1-4)GlcNAc(b1-2)Man(a1-3)]Man(b1-4)GlcNAc(b1-4)[Fuc(a1-6)]GlcNAc
# Summary of the method: as §1
# [16] = target: Gal(b1-4)GlcNAc(b1-2)[Gal(b1-4)GlcNAc(b1-6)]Man(a1-6)[GlcNAc(b1-4)][Gal(b1-4)GlcNAc(b1-2)Man(a1-3)]Man(b1-4)GlcNAc(b1-4)GlcNAc
# Summary of the method: as §1
# [17] = target: Gal(b1-4)GlcNAc(b1-3)Gal(b1-4)GlcNAc(b1-3)[Gal(b1-4)GlcNAc(b1-3)Gal(b1-4)GlcNAc(b1-6)]GalNAc
# Summary of the method: as §1
# [18] = target: Gal(b1-4)GlcNAc(b1-3)Gal(b1-4)GlcNAc(b1-6)[Gal(b1-3)]GalNAc
# Summary of the method: as §1
# [19] = target: Gal(b1-4)GlcNAc(b1-3)GalNAc
# Summary of the method: as §1
# Gal6S(b1-4)Glc6S = target: Gal6S(b1-4)Glc6S
# Summary of the method: as §1
# GalNAc(b1-4)GlcNAc = target: GalNAc(b1-4)GlcNAc
# Summary of the method: as §1
# Glc(b1-4)Glc = target: Glc(b1-4)Glc
# Summary of the method: as §1
# [20] = target: GlcNAc(a1-4)Gal(b1-3)GlcNAc
# Summary of the method: as §1
# [21] = target: GlcNAc(b1-2)[GlcNAc(b1-6)]Man(a1-6)[GlcNAc(b1-4)][GlcNAc(b1-2)Man(a1-3)]Man(b1-4)GlcNAc(b1-4)GlcNAc
# Summary of the method: as §1
# [22] = target: GlcNAc(b1-3)Gal(b1-4)GlcNAc(b1-6)[Gal(b1-3)]GalNAc
# Summary of the method: as §1
# [23] = target: GlcNAc(b1-3)[GlcNAc(b1-6)]Gal(b1-4)GlcNAc
# Summary of the method: as §1
# Kdn(a2-3)Gal(b1-3)GalNAc = target: Kdn(a2-3)Gal(b1-3)GalNAc
# Summary of the method: as §1
# Man(a1-2)Man(a1-3)Man = target: Man(a1-2)Man(a1-3)Man
# Summary of the method: as §1
# [24] = target: Man(a1-2)Man(a1-3)[Man(a1-6)]Man(a1-6)[Man(a1-2)Man(a1-3)]Man(b1-4)GlcNAc(b1-4)GlcNAc
# Summary of the method: as §1
# [25] = target: Man(a1-3)[Man(a1-6)]Man(a1-6)[Man(a1-3)]Man
# Summary of the method: as §1
# [26] = target: Neu5Ac(a2-3)Gal(b1-3)GlcNAc
# Summary of the method: as §1
# [27] = target: Neu5Ac(a2-3)Gal(b1-3)GlcNAc(b1-3)Gal(b1-4)GlcNAc
# Summary of the method: as §1
# [28] = target: Neu5Ac(a2-3)Gal(b1-3)GlcNAc(b1-6)GalNAc
# Summary of the method: as §1
# [29] = target: Neu5Ac(a2-3)Gal(b1-4)GlcNAc(b1-2)Man(a1-3)[Neu5Ac(a2-6)Gal(b1-4)GlcNAc(b1-2)Man(a1-6)]Man(b1-4)GlcNAc(b1-4)GlcNAc
# Summary of the method: as §1
# [30] = target: Neu5Ac(a2-3)Gal(b1-4)GlcNAc(b1-2)[Neu5Ac(a2-3)Gal(b1-4)GlcNAc(b1-6)]Man(a1-6)[Neu5Ac(a2-3)Gal(b1-4)GlcNAc(b1-2)Man(a1-3)]Man(b1-4)GlcNAc(b1-4)GlcNAc
# Summary of the method: as §1
# [31] = target: Neu5Ac(a2-3)Gal(b1-4)[Fuc(a1-3)]GlcNAc(b1-3)Gal(b1-4)[Fuc(a1-3)]GlcNAc(b1-3)Gal(b1-4)[Fuc(a1-3)]GlcNAc
# Summary of the method: as §1
# [32] = target: Neu5Ac(a2-3)Gal(b1-4)[Fuc(a1-3)]GlcNAc(b1-3)GalNAc
# Summary of the method: as §1
# [33] = target: Neu5Ac(a2-3)Gal(b1-4)[Fuc(a1-3)]GlcNAc(b1-6)[Neu5Ac(a2-3)Gal(b1-3)]GalNAc
# Summary of the method: as §1
# [34] = target: Neu5Ac(a2-3)Gal6S(b1-4)GlcNAc
# Summary of the method: as §1
# Neu5Ac(a2-3)GalNAc = target: Neu5Ac(a2-3)GalNAc
# Summary of the method: as §1
# [35] = target: Neu5Ac(a2-3)[GalNAc(b1-4)]Gal(b1-4)Glc
# Summary of the method: as §1
# [36] = target: Neu5Ac(a2-6)Gal(b1-4)GlcNAc
# Summary of the method: as §1
# [37] = target: Neu5Ac(a2-6)Gal(b1-4)GlcNAc(b1-2)Man
# Summary of the method: as §1
# [38] = target: Neu5Ac(a2-6)Gal(b1-4)GlcNAc(b1-2)[Neu5Ac(a2-6)Gal(b1-4)GlcNAc(b1-4)]Man(a1-3)[GlcNAc(b1-4)][Neu5Ac(a2-6)Gal(b1-4)GlcNAc(b1-2)[Neu5Ac(a2-6)Gal(b1-4)GlcNAc(b1-6)]Man(a1-6)]Man(b1-4)GlcNAc(b1-4)GlcNAc
# Summary of the method: as §1
# [39] = target: Neu5Ac(a2-6)Gal(b1-4)GlcNAc(b1-3)Gal(b1-4)GlcNAc(b1-3)[Neu5Ac(a2-6)Gal(b1-4)GlcNAc(b1-3)Gal(b1-4)GlcNAc(b1-6)]GalNAc
# Summary of the method: as §1
# [40] = target: Neu5Ac(a2-6)Gal(b1-4)GlcNAc(b1-6)GalNAc
# Summary of the method: as §1
# [41] = target: Neu5Ac(a2-6)Gal(b1-4)GlcNAc(b1-6)[Gal(b1-3)GlcNAc(b1-3)]Gal(b1-4)Glc
# Summary of the method: as §1
# [42] = target: Neu5Ac(a2-6)GlcNAc(b1-4)GlcNAc
# Summary of the method: as §1
# [43] = target: Neu5Ac(a2-8)Neu5Ac(a2-8)Neu5Ac(a2-3)[GalNAc(b1-4)]Gal(b1-4)Glc
# Summary of the method: as §1
# [44] = target: Neu5Ac(a2-8)Neu5Gc(a2-3)Gal(b1-4)GlcNAc
# Summary of the method: as §1
# Neu5Gc(a2-6)GalNAc = target: Neu5Gc(a2-6)GalNAc
# Summary of the method: as §1
binder,measurement,setting,value
B1,glycan array binding signal (z-score),[1],-0.799
same,glycan array binding signal (z-score),[2],0.314
same,glycan array binding signal (z-score),[3],-0.348
same,glycan array binding signal (z-score),[4],2.03
same,glycan array binding signal (z-score),Fuc(a1-2)Gal(b1-4)Glc6S,2.24
same,glycan array binding signal (z-score),Fuc(a1-2)Gal6S(b1-4)Glc,2.73
same,glycan array binding signal (z-score),[5],0.15
same,glycan array binding signal (z-score),[6],0.311
same,glycan array binding signal (z-score),[7],0.074
same,glycan array binding signal (z-score),[8],0.042
same,glycan array binding signal (z-score),[9],-0.561
same,glycan array binding signal (z-score),[10],3.57
same,glycan array binding signal (z-score),[11],-0.215
same,glycan array binding signal (z-score),Gal(b1-3)GlcNAc6S,-0.497
same,glycan array binding signal (z-score),[12],0.099
same,glycan array binding signal (z-score),[13],-1.21
same,glycan array binding signal (z-score),Gal(b1-4)Glc6S,0.084
same,glycan array binding signal (z-score),[14],-0.296
same,glycan array binding signal (z-score),[15],-0.583
same,glycan array binding signal (z-score),[16],-0.45
same,glycan array binding signal (z-score),[17],-0.105
same,glycan array binding signal (z-score),[18],4.7
same,glycan array binding signal (z-score),[19],-0.885
same,glycan array binding signal (z-score),Gal6S(b1-4)Glc6S,3.4
same,glycan array binding signal (z-score),GalNAc(b1-4)GlcNAc,-0.29
same,glycan array binding signal (z-score),Glc(b1-4)Glc,-0.903
same,glycan array binding signal (z-score),[20],0.178
same,glycan array binding signal (z-score),[21],-1.21
same,glycan array binding signal (z-score),[22],-0.575
same,glycan array binding signal (z-score),[23],-0.97
same,glycan array binding signal (z-score),Kdn(a2-3)Gal(b1-3)GalNAc,1.92
same,glycan array binding signal (z-score),Man(a1-2)Man(a1-3)Man,1.24
same,glycan array binding signal (z-score),[24],-0.161
same,glycan array binding signal (z-score),[25],2.67
same,glycan array binding signal (z-score),[26],0.177
same,glycan array binding signal (z-score),[27],-0.891
same,glycan array binding signal (z-score),[28],-0.09
same,glycan array binding signal (z-score),[29],0.576
same,glycan array binding signal (z-score),[30],-0.695
same,glycan array binding signal (z-score),[31],0.228
same,glycan array binding signal (z-score),[32],0.921
same,glycan array binding signal (z-score),[33],3.23
same,glycan array binding signal (z-score),[34],0.553
same,glycan array binding signal (z-score),Neu5Ac(a2-3)GalNAc,0.608
same,glycan array binding signal (z-score),[35],-1.43
same,glycan array binding signal (z-score),[36],0.634
same,glycan array binding signal (z-score),[37],-0.24
same,glycan array binding signal (z-score),[38],-0.206
same,glycan array binding signal (z-score),[39],0.075
same,glycan array binding signal (z-score),[40],0.144
same,glycan array binding signal (z-score),[41],-1.1
same,glycan array binding signal (z-score),[42],-0.51
same,glycan array binding signal (z-score),[43],0.28
same,glycan array binding signal (z-score),[44],12.9
same,glycan array binding signal (z-score),Neu5Gc(a2-6)GalNAc,1.92
